In PubChem BioAssay (NCATS):
Results filed as inconclusive are left out. Active and inactive are the calls of the source. Unless noted, the call rests on the fitted dose curve; in most records, active means well fitted curve in the direction sought with a large enough effect; inconclusive means small, poorly fitted or top-dose-only effect, or another doubt; inactive means no such curve, though single readings can be large; an effect the other way counts as inactive or inconclusive.

Legend:
[1] = Cell Viability - BJ (AID 421; calls by dose curve;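 further: potency means the concentration at half of the fitted maximal effect; cells exposed to compound for 40 hours at 37 °C before readout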); settings: BJ fibroblast viability, qHTS
Outline: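 Cytotoxicity in human BJ foreskin fibroblasts is scored as loss of cellular ATP after a 40-hour exposure, measured by luciferase luminescence. Controls are DMSO and 100 uM tamoxifen.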

[2] = Cell Viability - Jurkat (AID 426;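 active means dose-dependent loss of cell ATP signal giving a full or clear fitted curve, ranked by lower potency value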; further: potency means the concentration at half of the fitted maximal effect); settings: qHTS
Outline: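 Jurkat (clone E6-1, human T-cell leukemia) cells, 5000/well in complete medium, were exposed to compound for 40 hr at 37 °C. Viability was read as intracellular ATP by CellTiter-Glo luminescence; AC50 came from Hill fits of concentration-response data.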

[3] = Cell Viability - Hek293 (AID 427;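 active means compounds whose dose-response curve shows a full or clear partial loss of cell viability, called from curve shape rather than a numeric limit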;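 further: potency means the concentration at half of the fitted maximal effect; cells exposed to compound for 40 hours at 37 °C before reading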); settings: qHTS
Outline: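 qHTS, human embryonic kidney (adenovirus-transformed) cells; 40 hr cpd, 37 °C; CellTiter-Glo ATP luminescence. Norm: DMSO = 0, 100 uM tamoxifen = 100% inhibition. Hill-fit AC50.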

[4] = Cell Viability - HepG2 (AID 433; calls by dose curve;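 further: potency means the concentration at half of the fitted maximal effect; potency for ATP loss meaning cytotoxicity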); settings: qHTS
Outline: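 Cytotoxicity read as ATP loss (CellTiter-Glo luminescence) after 40 hr compound exposure of HepG2, 1500 cells/well, 37 °C. AC50 by Hill equation; 0% set by DMSO, 100% inhibition by 100 uM tamoxifen.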

[5] = Cell Viability - MRC5 (AID 434; calls by dose curve;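 further: potency means the concentration at half of the fitted maximal effect; potency reflects cytotoxicity seen as loss of intracellular ATP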); settings: MRC5 lung fibroblast viability, qHTS
Outline: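 MRC5 normal human lung fibroblasts, 1500 cells/well, exposed to compound for 40 hr at 37 C. Cellular ATP was read by CellTiter-Glo luminescence; data normalized to DMSO and 100 uM tamoxifen, with AC50 from Hill fits.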

[6] = Cell Viability - SK-N-SH (AID 435; calls by dose curve; further: potency means the concentration at half of the fitted maximal effect); settings: SK-N-SH neuroblastoma cell viability qHTS
Outline: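 qHTS cytotoxicity: CellTiter-Glo ATP luminescence after 40 h compound exposure of human neuroblastoma SK-N-SH cells at 37 °C. AC50 derived by Hill-equation fitting, with DMSO as basal and 100 uM tamoxifen as full inhibition.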

[7] = Cellular Toxicity (caspase-3) HepG2 (AID 654); settings: HepG2 caspase-3 activation, luminescence, 0% = DMSO only, 100% = tamoxifen; series mostly up to 92.2 µM;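 further: cells exposed to compound for 16 hours before reading; 0% = DMSO alone and 100% = caspase signal from 100 µM tamoxifen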
Outline: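 HepG2 cells (1500/well) in complete medium were treated with compounds for 16 hr at 37 °C. Caspase-3/7 activity was then read as luminescence from peptide-aminoluciferin cleavage. AC50 came from Hill fits, normalized to DMSO and 100 uM tamoxifen.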

[8] = Cellular Toxicity (caspase-3) BJ (AID 658); settings: BJ fibroblasts, luminescence, normalized: DMSO 0%, staurosporine 100%; series mostly up to 91.7 µM
Outline: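 BJ human foreskin fibroblasts, 1000 cells/well, treated 16 hours at 37 °C in complete medium; caspase 3/7 activity by Caspase-Glo luminescence after 1 hr at room temperature. Normalized to DMSO and 10 uM staurosporine; AC50 from Hill fits.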

[9] = Cellular Toxicity (caspase-3) MRC-5 (AID 659); settings: MRC-5 cells, luminescence, normalized: DMSO 0%, 10 µM staurosporine 100%; series mostly up to 91.7 µM
Outline: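 MRC-5 human normal lung fibroblasts, 1500 cells/well, treated 16 h at 37 °C in complete medium. Caspase 3/7 measured by Caspase-Glo luminescence after 1 h at room temperature. Normalized to DMSO and 10 uM staurosporine; AC50 from Hill fit.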

[10] = Cellular Toxicity (caspase-3) Hek293 (AID 664); settings: HEK293 caspase-3 activation, DMSO = 0%, 100 µM tamoxifen = 100%; at 92.2 µM (top of the series);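 further: cells exposed to compound for 16 h at 37 °C before readout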
Outline: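 HEK293 cells were exposed to compounds in complete medium for 16 hr at 37 °C, then caspase-3/7 activity was read by Caspase-Glo 3/7 luminescence after 20 min at room temperature. Data normalized to DMSO and 100 uM tamoxifen; AC50 from Hill fits.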

[11] = Cellular Toxicity (caspase-3) N2a (AID 665); settings: N2a cells, luminescence, normalized: DMSO 0%, 10 µM staurosporine 100%; series mostly up to 92.2 µM;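 further: compound exposure lasted 16 h at 37 °C before readout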
Outline: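 Mouse N2a neuroblastoma cells (1500/well) were treated with compounds for 16 h at 37 °C, then caspase-3/7 activity was read by Caspase-Glo luminescence after 1 h at room temperature. Data were normalized to DMSO and 10 uM staurosporine; AC50 from Hill fits.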

[12] = Cellular Toxicity (caspase-3) NIH 3T3 (AID 666); settings: NIH 3T3 caspase-3 activation, apoptosis/toxicity; series mostly up to 92.2 µM;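 further: caspase signal read after 16 h compound exposure; 0% = DMSO basal and 100% = 100 µM tamoxifen stimulation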
Outline: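 Mouse NIH 3T3 fibroblasts (1000 cells/well) were treated with compound for 16 hr at 37°C in complete medium; caspase-3/7 activity was read by Caspase-Glo luminescence. Normalized to DMSO and 100 uM tamoxifen; AC50 from Hill fits.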

[13] = MultiTox-Fluor Cytotoxicity Assay - LYMP1-001 - Dead Cells (AID 946); settings: LYMP1-001 lymphoblastoid cells, dead-cell protease fluorescence; series mostly up to 92.2 µM
Outline: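 Seed 2500 LYMP1-001 cells/well, incubate 5 hr at 37 C; add compound, 16 hr at 37 C; add MultiTox-Fluor reagent, 60 min RT; read dead-cell fluorescence Ex/Em=485/520. Normalize to DMSO and 15 uM tetraoctylammonium bromide.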

[14] = MultiTox-Fluor Cytotoxicity Assay - LYMP1-002 - Live Cells (AID 955); settings: LYMP1-002 lymphoblastoid live-cell protease fluorescence viability; series mostly up to 46.1 µM; further: on the % scale 0 is the no-effect control and ±100 the full control effect
Outline: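 Human lymphoblastoid LYMP1-002 cells, 2500/well in complete medium, rested 5 hr at 37 C, then exposed to compounds for 16 hr at 37 C. Live-cell protease cleavage of GF-AFC read by fluorescence (Ex/Em 405/510) after 60 min at room temperature; AC50 from Hill fits.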

[15] = MultiTox-Fluor Cytotoxicity Assay - LYMP1-003 - Dead Cells (AID 961); settings: LYMP1-003 lymphoblastoid cells, dead-cell protease fluorescence; series mostly up to 92.2 µM; further: nearly all actives have a fitted effect of over 70% in size
Outline: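 LYMP1-003 lymphoblastoid, 2500 cells/well, 5 hr settle then 16 hr cpd at 37 C; MultiTox-Fluor reagent 60 min RT; Ex/Em 485/520 dead-cell signal; norm. DMSO = 0%, 15 uM tetraoctylammonium bromide = 100%; Hill AC50.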

[16] = Cell Viability - LYMP2-008 (AID 980); settings: LYMP2-008 lymphoblastoid cell viability, qHTS; series mostly up to 92.2 µM; further: on the % scale 0 is the no-effect control and ±100 the full control effect; nearly all actives have a fitted effect of over 60% in size
Outline: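 Human lymphoblastoid cells (2500/well) were plated, held 5 hr at 37 C, then exposed to compounds for 24 hr at 37 C in complete medium. Intracellular ATP was read by CellTiter-Glo luminescence; AC50 from Hill-fitted concentration-response.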

[17] = Cell Viability - LYMP1-002 - Assay at 24 hr (AID 993); settings: LYMP1-002 lymphoblastoid cells viability; series mostly up to 92.2 µM; further: on the % scale 0 is the no-effect control and ±100 the full control effect
Outline: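 Human lymphoblastoid LYMP1-002 cells, 2500/well in complete medium, were treated with compounds for 24 h at 37 C; intracellular ATP was read by CellTiter-Glo luminescence. AC50 values came from Hill-equation fits of qHTS concentration-response data.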

[18] = qHTS Assay for Identification of Small Molecule Inducers of Hypoxia Response (AID 2120; active means well fitted curve in the direction sought with a large enough effect in the signal ratio, with a control signal flat, not every such curve was filed as active; the % refers to the signal ratio; further: 0% is about no effect); settings: hypoxia response reporter cells, beta-lactamase ratio readout; series mostly up to 104 µM
Outline: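 HRE-beta-lactamase reporter in CellSensor HRE-bla ME-180 cells, 2500 cells/well in Opti-MEM with 0.5% dialyzed FBS; compounds tested as titration series, 17 h at 37 degrees C. CCF4 substrate 2.5 h at room temperature; AC50 from 460/530 nm ratio.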

[19] = molecular target: Peroxisome proliferator-activated receptor alpha (Homo sapiens) (UniProt Q07869); assay: qHTS assay for small molecule agonists of the peroxisome proliferator-activated receptor alpha (PPARalpha) signaling pathway (AID 651778); settings: PathHunter PPARalpha complementation, chemiluminescence, 6 h; active compounds read high; further: % of control where 0% means no effect
Outline: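 Enzyme-fragment complementation assay in which ligand-bound PPARalpha translocates and forms an active enzyme that generates chemiluminescence. Cells were plated overnight, exposed to compound for 6 hr at 37 C, and then given detection reagent for 60 min at room temperature.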

[20] = qHTS assay for cell viability of the p53RE-bla HCT-116 cell line (AID 743292); settings: p53RE-bla HCT-116 viability, ATP luminescence, 16 h; series mostly up to 95 µM; further: on the % scale 0 is the no-effect control and ±100 the full control effect; nearly all actives have a fitted effect of over 55% in size
Outline: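 CellSensor p53RE-bla HCT-116 cells, 4,000/well, preincubated 5 h at 37 C, then exposed to compounds in DMSO for 16 h at 37 C. Viability read as CellTiter-Glo luminescence (intracellular ATP) after 30 min at room temperature.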

Sequence of Peroxisome proliferator-activated receptor alpha (Homo sapiens) (Q07869 whole entry, looked up, the tested form may be a part): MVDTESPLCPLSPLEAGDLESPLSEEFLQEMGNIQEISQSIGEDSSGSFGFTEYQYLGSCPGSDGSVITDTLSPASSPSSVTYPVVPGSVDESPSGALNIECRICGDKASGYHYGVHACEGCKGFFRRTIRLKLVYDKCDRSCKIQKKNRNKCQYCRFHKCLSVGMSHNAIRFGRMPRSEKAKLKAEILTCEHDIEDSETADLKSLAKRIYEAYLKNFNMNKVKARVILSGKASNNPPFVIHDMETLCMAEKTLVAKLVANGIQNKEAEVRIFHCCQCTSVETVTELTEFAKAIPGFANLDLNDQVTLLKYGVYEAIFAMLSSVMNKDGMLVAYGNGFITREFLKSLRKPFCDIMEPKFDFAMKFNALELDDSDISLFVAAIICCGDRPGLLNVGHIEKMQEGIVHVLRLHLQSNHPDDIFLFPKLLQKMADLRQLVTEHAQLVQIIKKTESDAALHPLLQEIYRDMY

OCCCCO
inactive: Potency [1] > 92 µM | Potency [2] > 92 µM | Potency [3] > 92 µM | Potency [4] > 92 µM | Potency [5] > 92 µM | Potency [6] > 92 µM | outcome [7] | outcome [8] | outcome [9] | caspase-3 activation [10] -2.02% | outcome [11] | Potency [12] | outcome [13] | outcome [14] | Potency [15] | Potency [16] | Potency [17] | Potency [18] | max response [19] -0.393% | Potency [20]

Nc1ccc(-c2ccc(N)cc2)cc1
inactive: Potency [1] > 92 µM | Potency [2] > 92 µM | Potency [3] > 92 µM | Potency [4] > 92 µM | Potency [5] > 92 µM | Potency [6] > 92 µM | outcome [7] | outcome [8] | outcome [9] | caspase-3 activation [10] 0.43% | outcome [11] | Potency [12] | outcome [13] | outcome [14] | Potency [15] | Potency [16] | Potency [17] | Potency [18] | max response [19] -0.279% | Potency [20]

Nc1ccc([N+](=O)[O-])cc1[N+](=O)[O-]
inactive: Potency [1] > 92 µM | Potency [2] > 92 µM | Potency [3] > 92 µM | Potency [4] > 92 µM | Potency [5] > 92 µM | Potency [6] > 92 µM | outcome [7] | outcome [8] | outcome [9] | caspase-3 activation [10] -0.459% | outcome [11] | Potency [12] | outcome [13] | outcome [14] | Potency [15] | Potency [16] | Potency [17] | Potency [18] | max response [19] -8.48% | Potency [20]

O=Cc1ccc2c(c1)OCO2
inactive: Potency [1] > 92 µM | Potency [2] > 92 µM | Potency [3] > 92 µM | Potency [4] > 92 µM | Potency [5] > 92 µM | Potency [6] > 92 µM | outcome [7] | outcome [8] | outcome [9] | caspase-3 activation [10] 0.153% | outcome [11] | Potency [12] | outcome [13] | outcome [14] | Potency [15] | Potency [16] | Potency [17] | Potency [18] | max response [19] -6.34% | Potency [20]
